Screening results: PubChem, SRMLSC
Fluor 339 460: intrinsic fluorescence of library compounds, ex339/em460 – biochemical, MLSMR library, data from DPM-DC assay, artefact control, profiling panel | compound autofluorescence, ex339/em460 nm, NADH buffer; active compounds read high; 1 = no-compound wells, NADH background | fluorescence fold increase at 10 µM | actives 5.5% (n = 65,000);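 active means at 10 µM, mean starting fluorescence two-fold or more over control wells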;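 further: signal is the first read of a kinetic run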
DPM-DC inhibit: inhibitors of Streptococcus pneumoniae diphosphomevalonate decarboxylase | purified DPM-DC, PK/LDH coupled NADH fluorescence | calls only at 10 µM | actives 0.49% (n = 65,000);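 active means the 320 compounds with the highest percent inhibition in the single-dose primary screen, excluding strongly autofluorescent ones, cut at about 32% in these data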;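 further: kinetic rate of NADH fluorescence loss reporting ADP formed by the decarboxylase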
NADH enzymes: blocks coupling enzymes of NAD/NADH assays. coupled PK/LDH NADH assays, four targets. IC50, µM (titrated, usually from 10 µM), without a hit: at the top dose inhibition. actives 0.02% (n = 65,000);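 active means single-dose screening hits from any of four coupled enzyme assays that gave an IC50 when retested across doses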;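 further: the DPM-DC format reads NADH fluorescence rather than 340 nm absorbance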
PMK inhibit: inhibitors of Streptococcus pneumoniae phosphomevalonate kinase; purified PMK, PK/LDH-coupled NADH absorbance 340 nm; inhibition, % at 10 µM; actives 0.49% (n = 65,000);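 active means top-ranked compounds by inhibition in the single 10 µM screen, taking a fixed number of the strongest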;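 further: 0% = full reaction with DMSO carrier and 100% = background rate without enzyme reaction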
MK inhibit: S. pneumoniae mevalonate kinase inhibition; purified MK, PK/LDH-coupled NADH absorbance 340 nm; inhibition, % at 10 µM; actives 0.48% (n = 65,000); AID 555;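 active means ranked among the strongest by inhibition in the single 10 µM screen, a fixed top-ranked set picked for dose follow-up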
A340 absorber: compounds absorbing at 340 nm | compound absorbance at 340 nm, fold over control | fold change at 10 µM | 65,000 tested, under 10 active | AID 708;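 active means at 10 µM dose, initial 340 nm absorbance at least 2 fold that of control wells; inactive means change under 2 fold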;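 further: initial absorbance extrapolated from kinetic A340 decline of NADH oxidation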
An asterisk follows results filed as active; i = inactive; nt = not tested or not shown; + = active, no number. Sampled rows, rich in hits. Any-hit rate of the full collection: about 6.8%.

SMILES	Fluor 339 460	DPM-DC inhibit	NADH enzymes	PMK inhibit	MK inhibit	A340 absorber
COC(=O)Nc1c(-c2ccccc2)nc2ccc(C)cn12	3.77*	nt	9.0%	7.0	10.0	1.07
O=C(Nc1cccc(-c2cn3cccnc3n2)c1)c1ccco1	5.37*	nt	6.0%	11.0	0.0	1.08
CCOc1ccc2[nH]c(=O)c(CN(CC3CCCN3CC)C(=O)NCc3ccccc3)cc2c1 (stereo not drawn)	3.41*	nt	10.0%	19.0	0.0	1.02
Cc1noc(C)c1CSc1ccc2ccccc2n1	1.11	i	5.0%	7.0	7.0	1.03
COC(=O)c1c(C(=O)OC)c2cc(C)ccn2c1Cl	3.4*	nt	10.0%	8.0	11.0	1.1
COc1ccc(-c2oc3ncnc(NCCCN4CCOCC4)c3c2-c2ccc(OC)cc2)cc1	3.75*	nt	17.0%	16.0	17.0	1.12
COCCCn1c2nc3ccccc3nc2c2c(=O)n(Cc3ccc(Cl)cc3)cnc21	3.77*	nt	10.0%	8.0	11.0	1.08
CCn1c(Cc2ccc(OC)cc2)nnc1SCC(=O)Nc1nc2ccccc2s1	1.09	i	6.0%	9.0	10.0	1.03
Cc1cc(OCC(=O)Nn2cnnc2)ccc1Br	1.04	i	4.0%	10.0	1.0	1.02
CCCCn1cnc2c(c1=O)c1nc3ccccc3nc1n2Cc1ccc2c(c1)OCO2	2.27*	nt	1.0%	0.0	2.0	1.01
CCN1CCN(c2cc3c(cc2F)c(=O)c(C(=O)O)cn3C2CC2)CC1	2.16*	nt	7.0%	23.0	6.0	1.01
Cc1cccc(-c2nc(C#N)c(NC3CCCCC3)o2)c1	2.14*	i	11.0%	33.0	0.0	1.09
O=C(Nc1ccc2oc(-c3ccccc3)nc2c1)c1ccncc1	1.05	i	4.0%	6.0	7.0	1.05
Cc1noc(C)c1CSc1nnc(-c2ccccc2F)n1CCc1ccccc1	1.03	i	6.0%	14.0	3.0	0.99
Nc1c(C(=O)NCC2CCCO2)c2nc3ccccc3nc2n1/N=C/c1ccncc1 (stereo not drawn)	1.15	i	3.0%	9.0	1.0	1.07
COC(=O)C1=CN(C)C=C(C(=O)OC)C1c1ccc(O)c(OC)c1	1.37	i	8.0%	2.0	6.0	1
Nc1ccc(-c2nc3c(Cl)c(N)ccc3[nH]2)cc1	3.64*	nt	8.0%	16.0	0.0	1.16
Cc1occc1C(=O)Nc1nnc(C(F)(F)F)s1	1.24	+	65.0%	74.0*	59.0*	1.1
CCOC(=O)N1CCN(c2ncnc3c2oc2nc(CC(C)C)c4c(c23)CCC4)CC1	1.79	i	3.0%	0.0	0.0	1.04
Cc1ccc2cc(C#N)c(N3CCCN(C(=O)C4CCCO4)CC3)nc2c1C (stereo not drawn)	2.36*	i	11.0%	10.0	7.0	0.99
COc1ccc(C2C(C#N)=C(/N=C/N3CCN(C)CC3)OC3=C2C(=O)CC(C)(C)C3)cc1OC (stereo not drawn)	1.03	i	2.0%	0.0	6.0	1.09
O=C(COc1ccccc1)n1nc(-c2ccc(Cl)cc2)nc1NCc1ccco1	1.09	i	7.0%	7.0	13.0	1.08
Cc1noc(/C=C/N(C)C)c1S(=O)(=O)N1CCC(C(=O)O)CC1	0.98	i	10.0%	11.0	13.0	1.33
COc1cc(C)c(S(=O)(=O)N2CCCC2)cc1C	1.11	i	5.0%	7.0	7.0	1.01
CC(=O)N1CSCC1C(=O)N1CCN(c2ccc(N3CCOCC3)nn2)CC1 (stereo not drawn)	2.13*	nt	12.0%	13.0	10.0	0.99
SMILES	Fluor 339 460	DPM-DC inhibit	NADH enzymes	PMK inhibit	MK inhibit	A340 absorber
Cc1ccc(NC(=O)c2ccccc2O)cc1	1.34	i	2.0%	0.0	0.0	1.02
CCCCC(=O)Nc1ccc2oc(-c3cccnc3)nc2c1	3.93*	nt	7.0%	8.0	6.0	1.04
CCOC(=O)C1CCN(C(=O)c2cnn3c(C)cc(C)nc23)CC1	3.45*	i	15.0%	20.0	0.0	0.96
Cc1c(OC(=O)CNC(=O)OC(C)(C)C)ccc2c3c(c(=O)oc12)CCC3	3.87*	nt	6.0%	3.0	8.0	1.04
COc1cc2c(C#N)c(N3CCCCC3)nc(N)c2c(N)n1	5.11*	nt	5.0%	9.0	1.0	1.05
O/N=C(\Cc1cscn1)c1ccc(O)cc1O	1.08	i	7.0%	9.0	12.0	1.03
Cc1ccc2[nH]c(=O)c(CN(CCN3CCOCC3)C(=O)Nc3ccc(F)cc3)cc2c1	1.22	i	6.0%	8.0	10.0	1.04
COc1cccc(/C(O)=C2/C(=O)C(=O)N(CCN3CCOCC3)C2c2cccs2)c1 (stereo not drawn)	1.11	i	7.0%	17.0	3.0	1.1
Nc1c(C(=O)NC2CCCC2)c2nc3ccccc3nc2n1N	1.16	i	9.0%	12.0	14.0	1.06
Cc1ccc(-c2cc(-c3ccc4c(c3)OCO4)c(C#N)c(N)n2)o1	3.81*	nt	15.0%	16.0	13.0	1.03
Nc1ccc(-c2nc3ccc(-c4nc5ccccc5o4)cc3[nH]2)cc1	3.68*	nt	3.0%	5.0	0.0	1.15
c1ccc2c(c1)[nH]c1c(N3CCN(C4CCCCC4)CC3)ncnc12	2.33*	nt	5.0%	0.0	9.0	1.06
COc1ccc(N2C(=O)CSC23CCCCC3)cc1	1.1	i	6.0%	4.0	10.0	1.04
COc1ccc(-c2nc3ccccc3c(=O)n2CCN2CCOCC2)cc1	1.1	i	3.0%	4.0	6.0	1.03
COc1ccc(CNc2oc(C)nc2C#N)cc1	1	i	5.0%	8.0	7.0	1.02
O=C1NC(=O)C(CC(=O)N(c2ccccc2)C2(C(=O)NC3CCCC3)CCCCC2)N1 (stereo not drawn)	1	+	8.0%	0.0	0.0	1.01
N#CC1=C(N)C(C#N)(C#N)[C@H](c2ccoc2)[C@H]2CN(Cc3ccccc3)CC=C12	2.34*	i	3.0%	6.0	0.0	1.06
COc1ccc(CCn2c(=S)[nH]c3cc(C(=O)NCc4ccco4)ccc3c2=O)cc1OC	1.3	i	4.0%	12.0	0.0	1.06
CCOc1ccc2[nH]c(=O)c(CN(CCc3ccccc3)C(=O)c3cnccn3)cc2c1	1.39	i	5.0%	16.0	0.0	1.08
CC1CCN(C(=O)c2cc3ccccc3o2)CC1	1.09	i	3.0%	6.0	2.0	1
O=C(NCCCn1ccnc1)C(Cc1ccccc1)N1C(=O)c2ccccc2C1=O (stereo not drawn)	1.06	i	3.0%	2.0	8.0	1.01
COc1ccc(C(F)(F)F)cc1NC(=O)c1nc2nc(C)cc(C(F)F)n2n1	3.03*	nt	3.0%	8.0	1.0	1
CCN(CC)S(=O)(=O)c1ccc(C(=O)OCn2nnc3ccccc3c2=O)cc1	1.03	i	8.0%	12.0	8.0	1
CCCCn1c(SCC(=O)c2ccc(OC)cc2OC)nc2cc(S(N)(=O)=O)ccc21	2.53*	i	14.0%	10.0	4.0	1.05
